Molecules are shown by their SMILES. Inconclusive results are not listed. Active and inactive are the calls of the source. Calls follow the shape of the dose curve; as a rule, active = well fitted curve in the direction sought with a large enough effect; inconclusive = small, poorly fitted or top-dose-only effect, or effect the other way, or another doubt; inactive = no such curve, though single readings can be large or run the other way.

Experimental findings from PubChem BioAssay AID2625 (National Center for Advancing Translational Sciences (NCATS), 2010) are described below.

Sequence of Pyruvate kinase PKLR (Homo sapiens) (P30613 whole entry, looked up): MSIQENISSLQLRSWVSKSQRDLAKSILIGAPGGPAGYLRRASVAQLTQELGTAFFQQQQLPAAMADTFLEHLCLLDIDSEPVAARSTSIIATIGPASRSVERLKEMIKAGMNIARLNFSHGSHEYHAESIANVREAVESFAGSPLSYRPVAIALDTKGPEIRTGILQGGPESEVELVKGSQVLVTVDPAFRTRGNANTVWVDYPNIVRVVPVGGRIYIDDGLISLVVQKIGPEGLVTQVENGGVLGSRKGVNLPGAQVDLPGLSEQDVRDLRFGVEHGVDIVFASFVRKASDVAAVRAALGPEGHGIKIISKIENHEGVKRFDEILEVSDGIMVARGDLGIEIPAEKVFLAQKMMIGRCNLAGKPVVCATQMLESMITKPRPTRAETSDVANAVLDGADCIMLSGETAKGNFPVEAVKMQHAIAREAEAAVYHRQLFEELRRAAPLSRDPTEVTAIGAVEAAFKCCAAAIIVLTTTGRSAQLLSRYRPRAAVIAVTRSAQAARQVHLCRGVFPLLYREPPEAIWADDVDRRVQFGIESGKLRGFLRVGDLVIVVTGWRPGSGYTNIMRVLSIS

In this test the target is Pyruvate kinase PKLR (Homo sapiens) (UniProt P30613). Briefly: Secondary LDH Assay for Activators of Human Liver Pyruvate Kinase: for Probe SAR. To be noted: purified hPK-L, LDH-coupled NADH fluorescence kinetic; series mostly up to 58.2 µM. The source says:
NIH Chemical Genomics Center [NCGC]
Matthew G. Vander Heiden, M.D., Ph.D. [Harvard Medical School, 77 Avenue Louis Pasteur, Boston, MA 02115]
Human pyruvate kinase liver (hPK-L)enzyme was supplied as a highly purified (>95% pure) preparation from Harvard Medical School and a secondary assay was used to evaluate compounds. This assay couples the formation of pyruvate from hPK-R using lactate dehydrogenase (LDH) and NADH. The depletion of NADH is followed in a fluorescent-based kinetic assay that follows the formation of pyruvate to lactate, as catalyzed LDH. Pyruvate kinase substrates, PEP and ADP, were present in the assay at 0.1 mM and 4 mM respectively. In this kinetic assay initial rates were determined by following the fluorescence of NADH depletion.
NCGC Assay Protocol Summary:
Three uL of substrate mix (final concentration, 50 mM Tris-Cl pH 8.0, 200 mM KCl, 15 mM MgCl2, 0.1 mM PEP, 4.0 mM ADP, and 0.2 mM NADH) was dispensed into black-solid 1536 well plates. 23 nL of compounds were delivered by a pin tool and 1 uL of enzyme mix (final concentrations, 10 nM hPK-L and 1 uM of LDH) was added. Plates were immediately placed in ViewLux (Perkin Elmer) and NADH fluorescence was determined at 30 second exposure intervals for between 3 and 6 minutes. Data were normalized to the uninhibited and EC100 activation using known activators such as fructose-bis-phosphate.
As to `O=C1c2ccccc2C(=O)N1Cc1ccccn1`, the result was inactive.
Consider `Cc1ccc(NS(=O)(=O)c2cccc(C(=O)O)c2)cc1C`, for which the outcome was inactive.
For the compound `O=C1CCc2cc(S(=O)(=O)Nc3ccc(Cl)c(Cl)c3)c(F)cc2N1`, the compound was called inactive.
On to `Cc1cc(N2C(=O)c3ccccc3C2=O)no1`, for which the result was inactive.
Turning to `Cc1ccc(NS(=O)(=O)c2ccc3c(c2)CCCC(=O)N3)cc1C`, the call was inactive.
Consider `COc1cccc(OC2=NS(=O)(=O)c3ccccc32)c1`, for which the result was inactive.
In the case of `Cc1ccc(NS(=O)(=O)c2ccc3c(c2)CCN(C(=O)C(F)(F)F)C3)cc1C`, the result was inactive.
Regarding `O=C1c2ccccc2C(=O)N1c1ccc(Cl)cc1`, the compound was called inactive.
Turning to `O=C1c2ccccc2C(=O)N1Cc1ccccc1`, the result was inactive.
In the case of `O=C1c2ccccc2C(=O)N1c1ccc(O)cc1`, the outcome was inactive.
On to `Cc1ccc(N[S+](=O)([O-])c2cc3c(cc2CCc2ccccc2)NC(=O)CO3)cc1C`, for which the outcome was inactive.
As to `Cc1ccc(Cl)cc1NS(=O)(=O)c1cc2c(cc1Cl)CCC(=O)N2`, the compound was called inactive.
For `O=C1CCc2cc(S(=O)(=O)Nc3cccc4ccccc34)ccc2N1`, the compound was classed as inactive.
In the case of `Cc1cc(C)n2c(Nc3ccccc3)c(-c3ccc(C)o3)nc2n1`, the call was inactive.
`Cc1cccc(OC2=NS(=O)(=O)c3ccccc32)c1`: the compound was classed as inactive.
Under `Cc1ccc(NS(=O)(=O)c2cc3c(cc2N(C)C)CCC(=O)N3)cc1C` stands “inactive”; under `Nc1cc(S(=O)(=O)N2CCN(S(=O)(=O)c3ccc4c(c3)OCCO4)CC2)ccn1`, “inactive”; under `O=C1CCc2cc(S(=O)(=O)Nc3ccc4c(c3)CCC4)ccc2N1`, “inactive”.
Under `O=C1c2ccccc2C(=O)N1c1ncccc1O` stands “inactive”; under `COc1ccc(NS(=O)(=O)c2ccc3c(c2)CCC(=O)N3)cc1`, “inactive”; under `O=C1CCc2cc(S(=O)(=O)Nc3ccccc3-c3ccccc3)ccc2N1`, “inactive”.
Consider `Cc1c(Cl)cccc1NS(=O)(=O)c1cc2c(cc1Cl)CCC(=O)N2`, for which the call was inactive.
On to `O=C1CCc2cc(S(=O)(=O)Nc3cccc(B(O)O)c3)ccc2N1`, for which the outcome was inactive.
Consider `O=C1CCc2cc(S(=O)(=O)Nc3cccc(C(F)(F)F)c3)ccc2N1`, for which the call was inactive.
Under `COc1cccc(Cn2ncc3c4sc(SC)cc4n(C)c3c2=O)c1` stands “inactive”; under `O=C1CCc2cc(S(=O)(=O)Nc3cccc(Oc4ccccc4)c3)ccc2N1`, “inactive”.
For `Cc1ccc(NS(=O)(=O)c2ccc3c(c2)N(C)C(=O)CO3)cc1C` the value was “inactive”.
For the compound `O=S1(=O)N=C(Oc2cccc(Cl)c2)c2ccccc21`, the outcome was inactive.
For `Cc1ccc(NS(=O)(=O)c2ccc(Cl)cc2)cc1C` the value was “inactive”; for `O=C1CCc2cc(S(=O)(=O)Nc3ccc4ccccc4c3)ccc2N1`, “inactive”; for `Cc1ccc(OC2=NS(=O)(=O)c3ccccc32)cc1`, “inactive”.
`O=C1CCc2cc(S(=O)(=O)Nc3ccc4c(c3)OCCO4)ccc2N1`: the outcome was inactive.
For the compound `COc1ccc(N2C(=O)c3ccccc3C2=O)cc1`, the result was inactive.
Take `O=C1CCc2cc(S(=O)(=O)Nc3ccc(F)cc3)ccc2N1`: the compound was called inactive.
Consider `Cc1ccc(NS(=O)(=O)c2ccc3c(c2)N(C)CCO3)cc1C`, for which the result was inactive.
Consider `O=C1CCc2cc(S(=O)(=O)Nc3cccc(F)c3)ccc2N1`, for which the result was inactive.
For `Cc1cc(N2C(=O)c3ccccc3C2=O)n[nH]1` the value was “inactive”.
On to `Cc1ccc(NS(=O)(=O)c2ccc(-c3ccccc3)cc2)cc1C`, for which the call was inactive.
Under `Cc1ccc(NS(=O)(=O)c2ccc3c(c2)CCC(=O)N3)cc1C` stands “inactive”; under `Cc1ccc(NS(=O)(=O)c2ccc3c(c2)CCC(C)(C)O3)cc1C`, “inactive”.
